Source: PubChem BioAssay (NCI)
The panel holds about 79,000 compounds, 15% with a hit somewhere; the sample as a whole holds those more often. Active and inactive are the calls of the source. No stated cut-off is given here; in the data, active means growth inhibition above about 70%; inactive means the rest.

Columns and labels:
[1] = NCI Yeast Anticancer Drug Screen. Data for the rad50 strain (AID 155);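 further: 0% = growth of vehicle-only cultures of the same strain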; details: S. cerevisiae rad50 strain growth inhibition; at 50.0 µM; stronger effect = higher value
Outline: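 Genetically altered yeast (DNA repair pathway); compound treatment; growth inhibition vs vehicle ctrl.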

[2] = NCI Yeast Anticancer Drug Screen. Data for the mec2-1 strain (AID 157); details: S. cerevisiae mec2-1 strain, at 50.0 µM, stronger effect = higher value
Outline: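 Readout is yeast growth inhibition, normalised to vehicle-treated controls, in the mec2-1 strain exposed to compound.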

[3] = NCI Yeast Anticancer Drug Screen. Data for the sgs1 mgt1 strain (AID 161);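 further: 0% = growth of cultures given vehicle only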; details: S. cerevisiae sgs1 mgt1 strain, at 50.0 µM, stronger effect = higher value
Outline: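 Compounds are added to genetically altered yeast, and growth is compared with cultures given vehicle alone to give percent inhibition.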

[4] = NCI Yeast Anticancer Drug Screen. Data for the cln2 rad14 strain (AID 165);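 further: 0% = growth equal to vehicle treated cultures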; details: S. cerevisiae cln2 rad14 strain, at 50.0 µM, stronger effect = higher value
Outline: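 Relative to vehicle controls, growth inhibition of compound-treated cln2 rad14 yeast was recorded.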

[5] = NCI Yeast Anticancer Drug Screen. Data for the bub3 strain (AID 167); details: S. cerevisiae bub3 mutant strain, at 50.0 µM, stronger effect = higher value
Outline: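 Yeast carrying a defined mutation is treated with each compound, and growth is compared with that of vehicle-exposed cells to give inhibition.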

[6] = NCI Yeast Anticancer Drug Screen. Data for the mlh1 rad18 strain (AID 175); details: S. cerevisiae mlh1 rad18 strain growth inhibition; at 50.0 µM; stronger effect = higher value
Outline: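 Test agents were incubated with a yeast strain of defined genotype (DNA damage repair defect). Inhibition of growth was derived by comparison with vehicle-exposed cultures.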

Measured: growth inhibition

[C-]#[O+].[C-]#[O+].[C-]#[O+].[C-]#[O+].[Fe].[N-]=C(C(F)(F)F)C(F)(F)F
inactive: [1] -16.4% | [2] -19.8% | [3] -11.7% | [4] -0.25% | [5] -11.2% | [6] -25.4%

O=C(NCCN1CCOCC1)c1cc(N(CCCl)CCCl)c([N+](=O)[O-])cc1[N+](=O)[O-]
inactive: [1] 15.8% | [2] 7.45% | [3] 16.6% | [4] 23.6% | [5] 33.1% | [6] 27.9%

Oc1ccccc1C=NC1CCCCC1N=Cc1ccccc1O.[Ni] (centres undefined)
inactive: [1] 18.7% | [2] 4.05% | [3] 7.9% | [4] -8.6% | [5] -0.55% | [6] -10.4%

Cn1cnnc1N
inactive: [1] 5.4% | [2] 5.7% | [3] 6.3% | [4] 4.4% | [5] 13.2% | [6] 4.35%

O=[N+]([O-])C1CCC(O)C([N+](=O)[O-])C1 (centres undefined) (tested in a mixture with another compound)
inactive: [2] 37.7% | [4] 69.3% | [5] 13.6%
active: [1] 71.8% | [3] 93.7% | [6] 86.8%

Nn1cnnc1
inactive: [1] -12.9% | [2] -7.95% | [3] -9.7% | [4] -9.35% | [5] -3.05% | [6] -16.2%

CC1NC1(c1ccccc1)n1ccnc1 (centres undefined)
inactive: [1] 13.4% | [2] -18.1% | [3] 5.8% | [4] -14.5% | [5] 11.4% | [6] 3.4%

O=C1C2CC(CN3CCCCC23)C2CCCCN12 (centres undefined)
inactive: [1] -4.55% | [2] -24.1% | [3] 18.9% | [4] 8.35% | [5] -4.15% | [6] -24.2%

NC(=O)c1c[se]c(C2OC(CO)C(O)C2O)n1 (centres undefined)
inactive: [1] -13.1% | [2] -8.75% | [3] -9.75% | [4] -3.25% | [5] -14.8% | [6] -9.95%

COC(=O)/C=C/[C@H]1[C@H](C)N1S(=O)(=O)c1ccc(C)cc1 (some centres undefined)
inactive: [1] 8.75% | [2] 20.1% | [3] 14.8% | [4] 4.4% | [5] -22.6% | [6] -7.25%

O=c1[nH]c(=O)[nH]c(=O)[nH]1
inactive: [1] 25.6% | [2] -16.1% | [3] -12.9% | [4] -42.8% | [5] 1.1% | [6] 27.6%

COc1ccc2ccc([Se]c3ccc4ccc(OC)cc4c3)cc2c1
inactive: [1] -1.25% | [2] -22.4% | [3] -1.85% | [4] 4.45% | [5] 7.55% | [6] -1.1%

CC(=O)Nc1ccc(Cl)cc1
inactive: [1] -20.4% | [2] -7.15% | [3] -18.1% | [4] 1.7% | [5] 9.45% | [6] -1.9%

COc1ccc2[nH]cc(/C=C\[N+](=O)[O-])c2c1
inactive: [1] 6% | [2] -10.1% | [3] 32.4% | [4] 2.2% | [5] 7.65% | [6] 13.8%

O=C(Cc1ccccc1)OCC1CCCO1 (centres undefined)
inactive: [1] 18.2% | [2] -6.6% | [3] -3.45% | [4] -25.7% | [5] -17.8% | [6] 10.5%

CC1OC(OC2C(O)C(O)C(O)C(O)C2O)C(N)CC1N=C(N)C(=O)O (centres undefined)
inactive: [1] 12.5% | [2] 3.6% | [3] -18.1% | [4] -34.5% | [5] -0.35% | [6] 23.6%

Cc1cc(S(=O)(=O)F)ccc1O
inactive: [1] -3% | [2] -6.2% | [3] -16.5% | [4] -42.8% | [5] -2.6% | [6] -1.3%

CC1=CC(=O)[C@@H](O)[C@]2(C)[C@H]3[C@@]4(O)OC[C@]35[C@H]([C@@H](C)[C@H]4O)[C@@H](O)C(=O)O[C@@H]5C[C@@H]12
inactive: [1] 41.8% | [2] 9.7% | [3] 36% | [4] 30.2% | [5] 15.2% | [6] 35.9%

Cc1ccc2c(c1)C(=S)N1CSCC1c1nncn1-2 (centres undefined)
inactive: [1] 30.6% | [2] 30% | [3] 28.9% | [4] 20.9% | [5] 13.4% | [6] 35.8%
